50 compounds from PubChem BioAssay AID1347416 (National Center for Advancing Translational Sciences (NCATS), 2020) can be followed below.

The whole screen tested about 4,100 compounds, of which about 1,600 (39%) were called active. Another 25% or so got no clear call; they are omitted. This is one part of the list. Unmarked numbers belong to inactive results. The call rests on the fitted dose curve; in most records, active means well fitted inhibition curve with a large enough effect; inconclusive means small, poorly fitted or top-dose-only effect; inactive means no such curve, though single readings can be large or run the other way.
On the % scale 0 is the no-effect control and ±100 the full control effect; potency means the concentration at half of the fitted maximal effect.

The nature of this assay: qHTS Validation assay for Inhibitors of Plasmodium falciparum Dd2 growth in vitro. Further: nearly all actives have a fitted effect of over 70% in size. The conditions noted are these: P. falciparum Dd2 in RBCs, SYBR Green growth, 72 h; series mostly up to 28.7 µM; activity change, negative = inhibition: at the top concentration. In outline:
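P. falciparum Dd2-infected red blood cells (2.5% hematocrit, 0.3% parasitemia) grown 72 h at 37 °C under 5% O2 with compounds in a titration, 29 uM to 0.5 nM final. Growth read as SYBR Green-1 fluorescence after ~16 h lysis; artesunate 300 nM as positive control.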
For orientation: qHTS replaces the single test concentration by a dilution series.
Take `COc1ccc(Nc2cc(O)c3ncccc3c2)cc1`: the Potency was 0.75 µM (active). In the case of `O=C(C1Cn2cccc2C(=O)N1Cc1ccccc1)N1CCN(c2ncccn2)CC1` (stereo not given), the “activity change, negative = inhibition” value is -10.5%. Turning to `CCc1ccc(Oc2c(C(F)(F)F)oc3c(CN4CCN(C)CC4)c(O)ccc3c2=O)cc1`, the Potency was 0.75 µM (active). Turning to `CCN1CCN(Cc2ccc(NC(=O)c3ccc(C)c(NC(=O)C(=O)c4c[nH]c5ccccc45)c3)cc2C(F)(F)F)CC1`, the Potency is 1.5 µM (active).

On to `O=C(Nc1ccc(C2=NCCN2)cc1)c1ccc(C(=O)Nc2ccc(C3=NCCN3)cc2)c([N+](=O)[O-])c1`, for which the Potency is 0.237 µM (active). Consider `Cc1cc(=O)n2[nH]c(NC(=O)c3cccc(Cl)c3)nc2n1`, for which the “activity change, negative = inhibition” value is -24%. For the compound `COCCNC(=O)c1nc(-c2ccc([S+](C)(=O)[O-])cc2)c2ccccn12`, the “activity change, negative = inhibition” value was -0.0535%. Turning to `CC1(c2ccccc2)N(Cc2ccccc2)C(=O)OC12CCN(Cc1cccc(O)c1)CC2` (stereo not given), the Potency was 8.41 µM (active). As for `COc1ccc(S(=O)(=O)N2CCN(C(=S)NC3CCCCC3)CC2)cc1`, the Potency is 6.68 µM (active). As to `Cc1ccc(C(=O)N2CCN(c3nnc4c(Cl)cccn34)CC2)cc1F`, the “activity change, negative = inhibition” value is -6.08%. On to `O=C(COc1ccccc1)NC1CC(=O)N(c2ccc3c(c2)OCCO3)C1` (stereo not given), for which the “activity change, negative = inhibition” value is -5.97%.

As for `O=C(NCc1nnc2ccc(-c3ccccc3)nn12)c1ccoc1`, the “activity change, negative = inhibition” value was 16.5%.

As to `CCS(=O)(=O)c1ccc2oc(Nc3cc(C)cc(C)c3)nc2c1`, the “activity change, negative = inhibition” value was -17.2%.

Take `CCC(C)NC(=O)c1ccccc1NC(=O)C1COc2ccccc2O1` (stereo not given): the Potency is 10.6 µM (active). For the compound `CNC(=O)N1CCC(C2CCN(S(=O)(=O)c3cccc(C#N)c3)C2)CC1` (stereo not given), the “activity change, negative = inhibition” value was 3.64%. For `COc1ccccc1-c1nnc(C2CCN(C(=O)c3ccc(Cl)cc3)CC2)o1`, the “activity change, negative = inhibition” value is 45%. In the case of `CCOC(=O)c1cc(-c2ccc(OC)cc2)n(CCC(=O)Nc2cccc(C(C)=O)c2)c1C`, the Potency was 0.211 µM (active). Turning to `Cc1ccc2nc(-c3sc4nc(C)ccc4c3N)[nH]c2c1`, the “activity change, negative = inhibition” value is -26.6%.

`c1ccc(CNc2nc(-c3ccccn3)nc3ccccc23)cc1`: the Potency was 5.31 µM (active).

On to `O=C(NCc1ccccn1)C1c2ccccc2C(=O)N(C2CCCC2)C12CCCCC2` (stereo not given), for which the “activity change, negative = inhibition” value was -27.1%. For the compound `O=C(Nc1nccs1)C1c2ccccc2C(=O)N(C2CCCC2)C12CCCC2` (stereo not given), the Potency is 4.22 µM (active). Turning to `CNC(=O)[C@@H]1C[C@@H](n2cc(CN(C)C(=O)c3cc(F)ccc3Cl)nn2)CN1`, the “activity change, negative = inhibition” value was 1.69%. For the compound `Cc1ccc(Oc2nc3c(c(=O)n(Cc4ccccc4)c(=O)n3C)n2C)cc1C`, the “activity change, negative = inhibition” value is 42.4%. Regarding `CC(C)CCN(CCC(C)C)CC(O)Cn1c2ccccc2c(=O)c2ccccc21` (stereo not given), the Potency was 1.88 µM (active).

Turning to `CCc1nc(NCc2cn[nH]c2-c2ccc(Cl)cc2)c2cnn(C)c2n1`, the “activity change, negative = inhibition” value was 56.2%. Still for that read-out and setting: next, `CCOC(=O)c1ccc(NC(=O)Cn2c(-c3cnccn3)nc(C)c(CCO)c2=O)cc1`: 0%. As for `O=C(C1=C[C@H](c2csc3ccccc23)C[C@H](OCCCCO)O1)N1CCN(Cc2ccc3c(c2)OCO3)CC1`, the Potency is 13.3 µM (active). Still for that read-out and setting: as for `O=C(CCC1CCCN(Cc2cccn2-c2cccnc2)C1)Nc1ccccc1F` (stereo not given), the figure is 6.68 µM (active). In the case of `O=C1Nc2ccc(-c3ccccc3F)cc2C(=O)N2CCN(C(=O)c3ccccc3)C[C@H]12`, the “activity change, negative = inhibition” value is -15.2% [at 43.1 µM].

As for `O=C(c1cc(F)ccc1F)N1CC(c2nnc(-c3ccncc3)o2)C2(CCOCC2)C1` (stereo not given), the “activity change, negative = inhibition” value is 59.8%. Take `COCCOc1cc(=O)n2c(c1C(=O)NCc1ccc(OC)cc1)CCOCC2`: the “activity change, negative = inhibition” value is -24.8%. Turning to `COc1ccc2c(c1)C=C([C@@H]1C[C@H]3CN(c4ccccc4)C(=O)[C@]34CCCN14)CO2`, the Potency was 0.944 µM (active).

In the case of `C/C(=N\OCc1cccc(C(=O)O)c1)c1ccc(Cl)cc1`, the “activity change, negative = inhibition” value was 6.57%. On to `CC(C)NC(=O)CSc1nnc(CNC(=O)OC(C)(C)C)n1C`, for which the “activity change, negative = inhibition” value was 26.5%. For `Cc1cc(Cl)c(S(=O)(=O)N2CCN(c3ccccn3)CC2)cc1OCC(=O)NC1CCCCC1`, the Potency was 0.668 µM (active). For `CCCOc1ccc(Oc2nc(-c3ccncc3)nc3ccccc23)cc1`, the Potency is 4.22 µM (active). Still for that read-out and setting: next, `Cc1nc(N2CCC(C)CC2)c2c(C)c(C(=O)Nc3ccc(C(F)(F)F)cc3)sc2n1`: 7.5 µM (active). For the compound `O=C(O)COc1ccc(-c2nccc(-c3cccs3)n2)cc1`, the “activity change, negative = inhibition” value was 25.3%. Still for that read-out and setting: as for `O=C1CC(c2ccccc2)N(S(=O)(=O)c2cccc(F)c2)CCCCCN1` (stereo not given), the figure is -1.58%. Same read-out and setting: next, `CCCN(CC1CCOC1)S(=O)(=O)c1ccc(C)c(C)c1` (stereo not given): 13.2%. Regarding `O=S(=O)(c1cccc(F)c1)N1CCC2(CC1)CC(Cc1nc(C3CC3)no1)CCO2` (stereo not given), the “activity change, negative = inhibition” value was -3.18%. On to `O=c1n(-c2ccc(Cl)cc2)nc2n1CCN(Cc1cccc3ccccc13)C2`, for which the “activity change, negative = inhibition” value was 33.4%. Consider `Cc1cc(C)cc(N(CC(=O)NCc2ccc3c(c2)OCO3)C(=O)CCC(=O)Nc2ccccn2)c1`, for which the Potency is 4.22 µM (active). On to `CCCN(CCC)c1nc(-c2ccccn2)nc2ccccc12`, for which the Potency is 5.31 µM (active). The same measure, in the same setting: as for `Cc1cccc(Nc2cc(C)c3c(O)cccc3n2)c1C`, the figure is 4.73 µM (active).

Consider `Oc1ccc(Cl)cc1-c1cc(C(F)(F)C(F)F)nc(-c2ccccc2)n1`, for which the Potency was 0.842 µM (active). Turning to `O=C(c1ccc(F)c(Cl)c1)N1CCN(c2cc(C(F)(F)F)ncn2)CC1`, the “activity change, negative = inhibition” value is 5.98%. For `CCCCN(C)CCNC(=O)c1cc2c(-c3cccc(OC)c3)nn(C)c2s1`, the Potency is 6.68 µM (active). As to `CNc1cc(C)nc(-n2nc(C)cc2C)n1`, the Potency was 8.41 µM (active). In the case of `COc1ccc(C(=O)N2CCC(Cc3nc(-c4cccnc4)n[nH]3)C2)cc1F` (stereo not given), the “activity change, negative = inhibition” value is 18.9%.
